Source: PubChem BioAssay (NCATS)
Records with an inconclusive call do not appear. Calls of active or inactive are those of the source. Unless noted, calls come from the whole dose curve; as a rule, active = well fitted curve in the direction sought with a large enough effect; inconclusive = small, poorly fitted or top-dose-only effect, or another doubt; inactive = no such curve, though single readings can be large; an effect the other way counts as inactive or inconclusive.

Legend:
[1] = target: Lysosomal acid glucosylceramidase (Homo sapiens) (UniProt P04062); experiment: Glucocerebrosidase-p2 (AID 348; in the data active = potency below about 10 µM; note: potency is the fitted concentration of half-maximal effect); conditions: purified GBA, blue fluorogenic substrate, 40 min
Summary of the method: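 Normal human glucocerebrosidase (0.2 nM) with blue fluorogenic substrate (80 uM final) in citrate/phosphate pH 5.9 with 10mM sodium taurocholate, 0.01% tween-20; 40 min RT, NaOH/glycine stop; fluorescence Ex 365/Em 440; AC50 from a titration from 0.6 nM upwards.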

[2] = AP1 Signaling Pathway (AID 357; active = well fitted curve in either direction with a large enough effect, not every such curve was filed as active;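 note: ME-180 reporter cells stimulated with EGF at its EC50 level; % is set by controls: 0 for no effect and ±100 for the full control effect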); conditions: ME-180 AP-1-bla reporter, EGF-induced, beta-lactamase ratio, 5 h; at 7.69 µM (top of the series) unless noted
Summary of the method: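 AP-1-bla ME-180 cells, Opti-MEM + 0.5% dialyzed FBS, plated overnight 37 °C. Cpd titration + EC50 EGF, 5 h 37 °C. CCF4 2.5 h RT; ex 405, em 460/530 ratio → %activity, AC50.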

[3] = target: Cytochrome P450 1A2 (Homo sapiens) (UniProt P05177); experiment: p450-cyp1a2 (AID 410; calls by dose curve; note: potency is the fitted concentration of half-maximal effect;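 for activity change, negative = inhibition: -100% = full effect of reference inhibitor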); conditions: recombinant CYP1A2, luciferin-ME demethylation, luminescence; series mostly up to 57 µM
Summary of the method: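 O-Demethylation of luciferin 6' methyl ether by human CYP1A2 is monitored as luciferase luminescence. Substrate sits at Km (100uM); enzyme is 20nM. Values are scaled to 57 uM furafylline as maximal inhibition.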

[4] = NFAT Signaling Pathway (AID 444; active = well fitted curve in either direction with a large enough effect, not every such curve was filed as active;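 note: carbachol stimulus at about its EC50 of 1 µM final; % is set by controls: 0 for no effect and ±100 for the full control effect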); conditions: Jurkat NFAT-bla M1, carbachol, beta-lactamase ratio, 5 h; at 7.69 µM (top of the series) unless noted
Summary of the method: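 Jurkat cells with NFAT-driven β-lactamase reporter and co-expressed M1 receptor, stimulated with carbachol (final 1 uM, ~EC50), compound titration, 5 h at 37 °C. CCF4 loaded 1 h at RT; 460/530 nm ratio gave %activity and AC50.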

[5] = Stat Signaling Pathway (AID 446; active = well fitted curve in either direction with a large enough effect, not every such curve was filed as active;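 note: ME-180 cervical cancer cells given 40 pM IL-6 alongside compound; SIE-controlled beta-lactamase reporter measured as 460/530 nm FRET emission ratio; % is set by controls: 0 for no effect and ±100 for the full control effect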); conditions: ME-180 (cervical carcinoma) SIE beta-lactamase reporter, IL-6 stimulated, 5 h; at 7.69 µM (top of the series) unless noted
Summary of the method: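 Emission at 460 and 530 nm (excitation 405 nm) reports SIE-controlled beta-lactamase in ME-180 cells. Cells received compound with 40 pM IL-6 for 5 hrs at 37 C; data scaled between 300 pM IL-6 and 125 nM JAK-inhibitor controls.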

[6] = target: Glucocorticoid receptor (Homo sapiens) (UniProt P04150); experiment: GR-GFP Redistribution (AID 450;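 active = compounds whose dose series gives a full or clear partial fitted curve of increased nuclear translocation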; note: potency is the fitted concentration of half-maximal effect); conditions: U2OS GR-GFP nuclear translocation, laser cytometry, 2 h
[7] = target: Glucocorticoid receptor (Homo sapiens) (UniProt P04150); experiment: GR-EFC Redistribution (AID 451; calls by dose curve; note: potency is the fitted concentration of half-maximal effect); conditions: CHO-K1 GR-EFC translocation, beta-gal luminescence, 2 h
Summary of the method: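 CHO-K1 cells expressing nuclear EA and GR-ED fragments of b-gal; compounds titrated up to 46 uM final, 2 h at 37 C. GR nuclear translocation read as complemented b-gal luminescence after 1 h RT detection.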

[8] = target: Mitogen-activated protein kinase 10 (Mus musculus) (UniProt Q61831); experiment: JNK3 AlphaScreen Assay (AID 530; active = well fitted curve in either direction with a large enough effect, not every such curve was filed as active;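 note: kinase came from lysate of stimulated human HepG2 cells; signal reports phosphorylation of biotinylated GST-cJun 1-79 at Ser73 with 10 µM ATP; % is set by controls: 0 for no effect and ±100 for the full control effect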); conditions: JNK3 lysate, c-Jun phosphorylation; series mostly up to 57.1 µM
Summary of the method: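 Activity was read by AlphaScreen after JNK3-containing HepG2 lysate (cytokine pre-activated) phosphorylated biotinylated GST-cJun with 10 uM ATP at room temperature. Phospho-Ser73 cJun antibody with Protein-A acceptor beads provided detection.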

[9] = target: 3',5'-cyclic-AMP phosphodiesterase 4B (Homo sapiens) (UniProt Q07343); experiment: qHTS Assay for Inhibitors of PDE-IV (AID 607; active = well fitted activation curve with a large enough effect in the main read-out, with a control signal flat, not every such curve was filed as active; note: % of control where 0% means no effect); conditions: HEK293 ACTOne CNG channel cells, membrane potential fluorescence; series mostly up to 22.9 µM
Summary of the method: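 The readout is membrane depolarisation from a cAMP-sensing CNG channel, detected with a potential dye at ex 535/em 590. Cells were HEK293-derived (endogenous PDE-IV) at 1000 cells/well, titrated up to 22.9 uM final.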

[10] = target: Cytochrome P450 3A4 (Homo sapiens) (UniProt P08684); experiment: qHTS Assay for Activators of Cytochrome P450 3A4 (AID 885); conditions: recombinant CYP3A4, Luciferin-PPXE luminescence, 60 min; series mostly up to 57.1 µM; note: nearly all actives have a fitted effect of over 65% in size
Summary of the method: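 Activators are scored by enhanced luminescence from CYP3A4 conversion of luciferin-PPXE (25uM, equal to KM) to luciferin, after 60 min at RT with an NADPH-regenerating system.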

[11] = qHTS Assay for Lipid Storage Modulators (AID 1519; calls by dose curve); conditions: Drosophila S3 cells, BODIPY lipid droplet/cell ratio, laser cytometry, cells loaded with oleic acid; for activity change, negative = inhibition: at 57.5 µM (top of the series)
Summary of the method: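 Cells seeded at 5,000 per well were treated with compounds over a concentration series and loaded with oleic acid (400 uM, as added). Lipid droplet fluorescence (488 nm excitation, 500-530 nm channel) was read by laser-scanning cytometry and normalized to 20 uM Triacsin C.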

[12] = target: Dual specificity protein kinase CLK4 (Homo sapiens) (UniProt Q9HAZ1); experiment: qHTS Assay for Inhibitors of CDC-like Kinase 4 (Kinase-Glo Assay) (AID 1770); conditions: recombinant Clk4, Kinase-Glo ATP depletion luminescence; series mostly up to 66.7 µM; note: % is set by controls: 0 for no effect and ±100 for the full control effect; nearly all actives have a fitted effect of over 65% in size
Summary of the method: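 Luminescent ATP-depletion read-out (Kinase-Glo) after 4.5 h room-temperature reaction of Clk4 (25 nM final) with RS peptide (100 uM) and ATP (1 uM), pH 7.5 Tris buffer with MgCl2 and DTT.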

[13] = target: Dual specificity protein kinase CLK4 (Homo sapiens) (UniProt Q9HAZ1); experiment: qHTS Assay for Inhibitors of CDC-like Kinase 4 (ADP-Glo Assay) (AID 1771); conditions: recombinant CLK4, ADP-Glo luminescence; series mostly up to 80 µM; note: % is set by controls: 0 for no effect and ±100 for the full control effect; nearly all actives have a fitted effect of over 70% in size
Summary of the method: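 Compounds are pin-transferred onto substrate mix (100 uM RS peptide, 1 uM ATP), then 25 nM Clk4 is added. After 1 hr at room temperature, ADP-Glo reagent runs 45 min, detection reagent 30 min, then luminescence is read.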

[14] = target: Dual specificity protein kinase CLK4 (Homo sapiens) (UniProt Q9HAZ1); experiment: qHTS Assay for Inhibitors of CDC-like Kinase 4 (ADP-FP Assay) (AID 1795); conditions: Transcreener ADP fluorescence polarization; series mostly up to 50 µM;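 note: recombinant human CLK4 phosphorylating RS repeat peptide at 1 µM ATP; % is set by controls: 0 for no effect and ±100 for the full control effect; nearly all actives have a fitted effect of over 60% in size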
Summary of the method: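 Kinase activity was measured as ADP production using Transcreener orange tracer (4 nM) and ADP antibody (1 ug/mL) fluorescence polarization, with ADP calculated from a calibration curve. The 1 h reaction contained 6.25 nM Clk4, 1 uM ATP and 100 uM RS peptide at pH 7.5 with Mg2+.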

[15] = target: Ubiquitin carboxyl-terminal hydrolase 1 (Homo sapiens) (UniProt O94782); experiment: Inhibitors of USP1/UAF1: Pilot qHTS (AID 504865); conditions: purified USP1/UAF1, Ub-rhodamine cleavage fluorescence; series mostly up to 54.9 µM;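 note: rhodamine fluorescence freed from ubiquitin-rhodamine substrate followed over time; top concentration of the series differs between compounds; % is set by controls: 0 for no effect and ±100 for the full control effect; nearly all actives have a fitted effect of over 35% in size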
Summary of the method: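 Deubiquitinase activity followed as kinetic rhodamine fluorescence release from 150 nM Ub-Rho. 1 nM USP1/UAF1 with compound, after 15 min room-temperature preincubation, in HEPES pH 7.8 buffer containing TCEP, EDTA, BSA and Tween-20.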

[16] = Primary qHTS for small molecule stabilizers of the endoplasmic reticulum resident proteome: Secreted ER Calcium Modulated Protein (SERCaMP) assay (AID 1508630); conditions: SH-SY5Y GLuc-SERCaMP (Gaussia luciferase released on ER calcium loss) secretion, thapsigargin, luminescence; series mostly up to 38.4 µM; note: % is set by controls: 0 for no effect and ±100 for the full control effect
Summary of the method: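 The SH-SY5Y reporter protocol was run at 3 concentrations up to 38.3 uM (primary) or 11 concentrations (follow-up): 16 h compound, 100 nM thapsigargin for 4 h, then extracellular luciferase luminescence.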

[17] = measured here: cell count channel max response
[18] = measured here: lipid channel max response

Chain of Cytochrome P450 3A4 (Homo sapiens) (P08684 whole entry, looked up): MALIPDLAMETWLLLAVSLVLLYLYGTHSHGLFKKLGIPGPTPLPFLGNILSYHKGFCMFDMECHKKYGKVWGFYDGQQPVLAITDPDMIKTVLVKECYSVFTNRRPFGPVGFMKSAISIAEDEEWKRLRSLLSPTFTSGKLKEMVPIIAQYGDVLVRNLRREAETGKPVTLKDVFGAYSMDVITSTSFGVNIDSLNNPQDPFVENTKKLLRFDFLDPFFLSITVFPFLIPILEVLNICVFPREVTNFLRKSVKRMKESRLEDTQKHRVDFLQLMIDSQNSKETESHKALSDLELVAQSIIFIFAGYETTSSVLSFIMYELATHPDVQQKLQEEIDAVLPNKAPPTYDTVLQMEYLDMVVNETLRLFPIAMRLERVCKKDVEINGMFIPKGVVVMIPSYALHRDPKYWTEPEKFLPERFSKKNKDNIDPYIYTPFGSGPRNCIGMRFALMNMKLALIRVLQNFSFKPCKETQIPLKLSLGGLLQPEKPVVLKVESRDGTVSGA
Chain of Dual specificity protein kinase CLK4 (Homo sapiens) (Q9HAZ1 whole entry, looked up): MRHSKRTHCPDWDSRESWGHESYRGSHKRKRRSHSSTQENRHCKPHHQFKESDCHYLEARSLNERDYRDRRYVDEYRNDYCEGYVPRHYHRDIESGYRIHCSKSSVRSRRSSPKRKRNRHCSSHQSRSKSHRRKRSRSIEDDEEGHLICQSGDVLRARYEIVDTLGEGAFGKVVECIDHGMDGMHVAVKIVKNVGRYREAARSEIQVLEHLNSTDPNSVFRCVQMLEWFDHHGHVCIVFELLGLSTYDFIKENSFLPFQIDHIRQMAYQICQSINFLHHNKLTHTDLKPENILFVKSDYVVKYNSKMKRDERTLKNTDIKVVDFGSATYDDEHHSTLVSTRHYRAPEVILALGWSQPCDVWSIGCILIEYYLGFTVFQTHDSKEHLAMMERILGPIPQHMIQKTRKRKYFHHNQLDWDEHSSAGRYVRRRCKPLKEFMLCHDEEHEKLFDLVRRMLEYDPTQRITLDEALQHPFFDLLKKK
Chain of Lysosomal acid glucosylceramidase (Homo sapiens) (P04062 whole entry, looked up): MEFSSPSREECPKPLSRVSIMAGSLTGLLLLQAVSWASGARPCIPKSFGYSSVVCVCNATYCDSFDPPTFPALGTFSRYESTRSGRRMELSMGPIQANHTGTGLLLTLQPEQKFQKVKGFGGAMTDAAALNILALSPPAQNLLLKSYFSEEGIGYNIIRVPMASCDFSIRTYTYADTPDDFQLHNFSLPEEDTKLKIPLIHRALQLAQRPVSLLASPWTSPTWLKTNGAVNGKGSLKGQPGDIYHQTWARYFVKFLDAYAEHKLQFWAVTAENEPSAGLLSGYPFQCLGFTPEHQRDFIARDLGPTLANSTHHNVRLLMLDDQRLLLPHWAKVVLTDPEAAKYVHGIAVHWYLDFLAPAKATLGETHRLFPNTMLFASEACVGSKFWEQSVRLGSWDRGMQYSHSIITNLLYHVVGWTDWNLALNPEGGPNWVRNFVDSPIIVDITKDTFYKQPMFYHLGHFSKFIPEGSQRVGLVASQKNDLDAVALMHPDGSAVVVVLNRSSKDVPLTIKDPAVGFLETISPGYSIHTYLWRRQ
Chain of Cytochrome P450 1A2 (Homo sapiens) (P05177 whole entry, looked up): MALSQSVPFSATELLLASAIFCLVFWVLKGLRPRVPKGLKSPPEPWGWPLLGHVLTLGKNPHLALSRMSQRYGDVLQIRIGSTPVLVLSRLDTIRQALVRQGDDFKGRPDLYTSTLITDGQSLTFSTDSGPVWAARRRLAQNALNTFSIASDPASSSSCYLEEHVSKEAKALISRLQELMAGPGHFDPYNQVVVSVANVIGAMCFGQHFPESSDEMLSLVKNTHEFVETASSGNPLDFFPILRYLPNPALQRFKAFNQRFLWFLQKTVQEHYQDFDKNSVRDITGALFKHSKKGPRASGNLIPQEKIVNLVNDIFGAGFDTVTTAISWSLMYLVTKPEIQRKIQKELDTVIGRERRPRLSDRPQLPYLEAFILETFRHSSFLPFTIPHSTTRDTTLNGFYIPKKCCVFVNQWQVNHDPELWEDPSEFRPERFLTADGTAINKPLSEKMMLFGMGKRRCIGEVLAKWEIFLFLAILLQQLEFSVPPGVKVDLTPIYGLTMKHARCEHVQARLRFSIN
Chain of Glucocorticoid receptor (Homo sapiens) (P04150 whole entry, looked up, the tested form may be a part): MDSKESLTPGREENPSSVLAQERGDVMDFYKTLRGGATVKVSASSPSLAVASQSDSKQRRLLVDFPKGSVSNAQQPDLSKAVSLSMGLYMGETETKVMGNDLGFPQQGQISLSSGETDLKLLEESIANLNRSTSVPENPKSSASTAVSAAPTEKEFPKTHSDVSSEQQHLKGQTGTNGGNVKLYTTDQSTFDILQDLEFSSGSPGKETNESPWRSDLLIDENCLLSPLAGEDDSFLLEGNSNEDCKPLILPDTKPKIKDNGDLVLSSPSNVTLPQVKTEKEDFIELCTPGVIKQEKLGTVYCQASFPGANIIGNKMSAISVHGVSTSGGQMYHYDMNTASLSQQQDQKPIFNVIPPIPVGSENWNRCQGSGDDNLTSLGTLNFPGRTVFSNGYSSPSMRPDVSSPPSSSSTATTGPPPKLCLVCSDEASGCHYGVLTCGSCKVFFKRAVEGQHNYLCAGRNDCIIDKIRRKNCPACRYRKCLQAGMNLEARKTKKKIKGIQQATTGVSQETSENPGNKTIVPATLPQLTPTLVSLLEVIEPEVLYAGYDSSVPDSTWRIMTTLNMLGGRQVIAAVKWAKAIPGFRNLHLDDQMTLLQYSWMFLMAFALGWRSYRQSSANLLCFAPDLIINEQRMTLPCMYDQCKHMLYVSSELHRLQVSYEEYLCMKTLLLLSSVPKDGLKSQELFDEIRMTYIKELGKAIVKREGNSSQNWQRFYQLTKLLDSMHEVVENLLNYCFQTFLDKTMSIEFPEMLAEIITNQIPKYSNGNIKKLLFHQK
Chain of 3',5'-cyclic-AMP phosphodiesterase 4B (Homo sapiens) (Q07343 whole entry, looked up): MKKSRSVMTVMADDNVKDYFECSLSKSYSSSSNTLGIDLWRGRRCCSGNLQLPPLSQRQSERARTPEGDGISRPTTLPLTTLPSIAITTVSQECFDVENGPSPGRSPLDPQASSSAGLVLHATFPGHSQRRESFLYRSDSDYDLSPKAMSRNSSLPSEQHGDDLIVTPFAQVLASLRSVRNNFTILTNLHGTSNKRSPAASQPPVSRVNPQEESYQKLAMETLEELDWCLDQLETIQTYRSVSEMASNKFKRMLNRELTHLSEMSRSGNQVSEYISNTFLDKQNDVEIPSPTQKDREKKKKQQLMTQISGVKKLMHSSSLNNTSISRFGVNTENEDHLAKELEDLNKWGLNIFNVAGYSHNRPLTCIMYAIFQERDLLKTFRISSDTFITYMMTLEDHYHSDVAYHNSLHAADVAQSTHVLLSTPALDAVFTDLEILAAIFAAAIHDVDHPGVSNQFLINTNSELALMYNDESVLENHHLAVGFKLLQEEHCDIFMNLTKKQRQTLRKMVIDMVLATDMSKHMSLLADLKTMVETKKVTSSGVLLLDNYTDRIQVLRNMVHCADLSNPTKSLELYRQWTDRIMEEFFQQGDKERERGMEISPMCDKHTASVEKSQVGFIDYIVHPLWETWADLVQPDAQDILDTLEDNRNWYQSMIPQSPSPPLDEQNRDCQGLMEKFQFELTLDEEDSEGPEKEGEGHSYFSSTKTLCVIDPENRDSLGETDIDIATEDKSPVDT
Chain of Ubiquitin carboxyl-terminal hydrolase 1 (Homo sapiens) (O94782 whole entry, looked up): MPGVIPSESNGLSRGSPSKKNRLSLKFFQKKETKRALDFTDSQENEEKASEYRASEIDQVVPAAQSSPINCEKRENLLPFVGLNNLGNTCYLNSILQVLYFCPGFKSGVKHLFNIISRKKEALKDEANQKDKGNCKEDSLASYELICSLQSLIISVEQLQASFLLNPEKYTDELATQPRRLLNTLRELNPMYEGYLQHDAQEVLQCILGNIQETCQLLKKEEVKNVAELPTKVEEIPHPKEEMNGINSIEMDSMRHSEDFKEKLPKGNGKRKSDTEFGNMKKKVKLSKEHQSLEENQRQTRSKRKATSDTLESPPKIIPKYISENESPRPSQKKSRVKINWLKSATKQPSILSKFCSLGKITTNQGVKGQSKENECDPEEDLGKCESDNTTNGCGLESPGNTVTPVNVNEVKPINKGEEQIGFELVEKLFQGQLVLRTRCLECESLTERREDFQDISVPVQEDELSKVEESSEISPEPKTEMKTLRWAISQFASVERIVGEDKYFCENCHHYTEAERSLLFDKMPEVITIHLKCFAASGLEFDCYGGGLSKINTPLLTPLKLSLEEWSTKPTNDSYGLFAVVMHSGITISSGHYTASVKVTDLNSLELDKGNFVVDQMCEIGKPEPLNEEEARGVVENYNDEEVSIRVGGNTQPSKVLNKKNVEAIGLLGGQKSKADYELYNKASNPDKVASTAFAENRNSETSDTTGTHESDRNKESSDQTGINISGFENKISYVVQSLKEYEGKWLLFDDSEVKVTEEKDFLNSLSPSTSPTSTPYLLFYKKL

## COc1cccc(Cn2c(=O)c(-c3cccs3)nc3cnc(N(C)C)nc32)c1
[1]
  Potency: > 11.4 µM (inactive)
[2]
  activity change, negative = inhibition: -9.34% (inactive)
[3]
  Potency: 15.8 µM (active)
[4]
  activity change, negative = inhibition: 23.2% (inactive)
[5]
  activity, negative = inhibition: 11.2% (inactive)
[6]
  Potency: > 9.22 µM (inactive)
[7]
  Potency: > 46 µM (inactive)
[8]
  outcome: inactive
[9]
  Potency: inactive
[10]
  Potency: inactive
[11]
  activity change, negative = inhibition: 3.91% (inactive)
[11]; [17]
  max response: 25.6%
[11]; [18]
  max response: 27.3%
[12]
  Potency: inactive
[13]
  Potency: inactive
[14]
  Potency: inactive
[15]
  Potency: inactive
[16]
  Potency: inactive

## Cn1cc(-c2nc3cnc(N4CCNCC4)nc3n(C)c2=O)c2ccccc21
[1]
  Potency: > 11.4 µM (inactive)
[2]
  activity change, negative = inhibition: 4.46% (inactive)
[3]
  Potency: 15.8 µM (active)
[4]
  activity change, negative = inhibition: 6.17% (inactive)
[5]
  activity, negative = inhibition: 25.8% (inactive)
[6]
  Potency: > 9.22 µM (inactive)
[7]
  Potency: > 46 µM (inactive)
[8]
  outcome: inactive
[9]
  Potency: inactive
[10]
  Potency: inactive
[11]
  activity change, negative = inhibition: 6.84% (inactive)
[11]; [17]
  max response: 11.6%
[11]; [18]
  max response: 17.7%
[12]
  Potency: inactive
[13]
  Potency: inactive
[14]
  Potency: inactive
[15]
  Potency: inactive
[16]
  Potency: inactive

## COCCNc1ncnc2ccc(-c3ccc(C(=O)N(C)C)cc3)cc12
[1]
  Potency: > 11.4 µM (inactive)
[2]
  activity change, negative = inhibition: -7.19% (inactive)
[3]
  Potency: inactive
[4]
  activity change, negative = inhibition: 11.8% (inactive)
[5]
  activity, negative = inhibition: 0.699% (inactive)
[6]
  Potency: > 46 µM (inactive)
[7]
  Potency: > 46 µM (inactive)
[8]
  outcome: inactive
[9]
  Potency: inactive
[10]
  Potency: inactive
[11]
  activity change, negative = inhibition: -0.0247% (inactive)
[11]; [17]
  max response: 4.77%
[11]; [18]
  max response: 3.74%
[12]
  Potency: inactive
[13]
  Potency: inactive
[14]
  Potency: inactive
[15]
  Potency: inactive
[16]
  Potency: inactive
